# Shown are actives, neighbours in structure and some others; about 2.3% of the full set was active somewhere.
# DENV2 CPE rescue: DENV2-induced cell death inhibition | DENV2-infected cells, cytopathic effect rescue, plate reader | CPE inhibition, % at 9.99 µM | 350,000 tested, 1.7% active | AID 651640; in the data active = CPE inhibition above about 20%, passing the limit was not always enough; inconclusive = no clear call, values can overlap the other calls; tested in BHK-21 cells;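 also: 0% = median of neutral control wells and 100% = median of positive control wells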
# ERp5 inh: ERp5 (human) disulfide isomerase inhibition; inhibition, % at 9.99 µM; 350,000 tested, 0.05% active; AID 651711; ERp5 insulin aggregation, absorbance 650 nm, 90 min;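 active = mean replicate inhibition above about 25%, with every replicate also reaching it, limit read from the data, passing the limit was not always enough; inconclusive = only one of those two criteria met; inactive = neither criterion met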
# SIRT5 inh: blocks human SIRT5 desuccinylation of peptide. Q9NXA8. inhibition, % at 15 µM. Purified SirT5, succinyl-peptide AMC, trypsin-coupled fluorescence. 330,000 tested, 1.1% active; in the data active = inhibition above about 15%; inconclusive = no clear call, values can overlap the other calls
# Target sequence (Q9NXA8 whole entry, looked up): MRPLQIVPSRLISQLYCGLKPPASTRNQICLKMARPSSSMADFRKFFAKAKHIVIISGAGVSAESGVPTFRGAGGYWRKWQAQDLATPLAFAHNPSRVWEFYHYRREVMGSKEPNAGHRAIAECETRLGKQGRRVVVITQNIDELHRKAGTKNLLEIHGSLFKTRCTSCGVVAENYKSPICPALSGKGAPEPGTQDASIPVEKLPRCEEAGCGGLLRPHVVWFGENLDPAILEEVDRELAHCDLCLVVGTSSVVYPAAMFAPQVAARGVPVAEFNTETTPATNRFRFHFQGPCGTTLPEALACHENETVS
# PDI turbidity: inhibitors of human protein disulfide isomerase. PDI insulin aggregation turbidity, A650, 90 min. AID 588391. P07237. 350,000 tested, 0.052% active. inhibition, % at 10 µM;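 active = mean inhibition across replicates of 30% or more, whatever share of single replicates reach that level; inconclusive = mean inhibition below 30% while every single replicate reaches 30%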
# Rtt109 HAT inh: C. albicans Rtt109 histone acetyltransferase inhibition. inhibition, % at 34.9 µM. Q5AAJ8. purified Rtt109/Vps75, ThioGlo CoA-SH fluorescence, 4 h. AID 540336. 330,000 tested, 0.16% active;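 active = inhibition of at least 50% in every replicate; inconclusive = best replicate reaches 50% inhibition but some replicates fall short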
# The depositor's hits bear a star; ? = inconclusive; . = no result shown.
SMILES,DENV2 CPE rescue,ERp5 inh,SIRT5 inh,PDI turbidity,Rtt109 HAT inh
COc1ccc(S(=O)(=O)Nc2ccc3c(c2)C(=O)N([C@@H](C)CO)C[C@H](C)[C@@H](CN(C)Cc2ccc4c(c2)OCO4)OCCCC[C@H](C)O3)cc1,19,0,-3,.,.
O=C(CCN1CCOCC1)c1ccc2c(c1)OCCO2,.,.,.,2,6
Cc1ccc(S(=O)(=O)N(C)CC(=O)N2CCN(Cc3ccc4c(c3)OCO4)CC2)cc1,6,3,30*,1,-8
CC(C)C[C@@H](CN1CCCC1CN1C(=S)NC[C@@H]1Cc1ccc(O)cc1)N1C[C@H](Cc2ccc(O)cc2)N(CC2CCCCCC2)C1=S (stereo not given in full),41*,1,0,-1,-7
C[C@H]1CCCCO[C@@H](CN(C)Cc2ccccc2)[C@@H](C)CN([C@@H](C)CO)C(=O)c2cc(NS(=O)(=O)c3ccc(Cl)cc3)ccc2O1,-20,2,6,.,.
O=C(CN1CCOCC1)NCC[C@H]1CC[C@@H](NC(=O)Nc2ccc(F)cc2)[C@@H](CO)O1,-5,-1,4,.,.
COc1ccccc1Cc1c(-c2ccc(Cl)cc2)nc2c(C)cc(Br)cn12,-6,19,0,.,.
COc1cccc(C#Cc2ccc([C@@H]3[C@H](CO)N4C(=O)CN(C(=O)Cc5cccnc5)C[C@@H]34)cc2)c1,1,-3,-2,.,.
COc1ccc(-c2cc(N3C(=O)Nc4ccccc4N3O)n[nH]2)cc1OC,38*,5,.,13,-6
Cc1cccc(S(=O)(=O)N2CCCCN3[C@H](CO)[C@H](c4ccc(-c5ccccc5)cc4)[C@H]3C2)c1,-1,-7,13,.,.
CC1(C(=O)NCc2cccc(C(F)(F)F)c2)CCN1Cc1cc2ccccc2o1 (stereo not given),56*,4,-21,-7,.
CCCNC(=O)N1[C@H](C#N)[C@@H](c2ccccc2C2=CCCC2)[C@@H]1CO,23*,-1,2,.,.
CNC(=O)CSc1nnc(NC(=O)C2CC(=O)N(c3ccccc3OC)C2)s1 (stereo not given),33*,4,-2,1,-2
COc1cccc(/C=N/NC(=O)C(=O)N/N=C/c2cccc(OC)c2OC)c1OC,85*,4,-3,-2,2
C[C@H]1CN([C@@H](C)CO)C(=O)Cc2cc(NC(=O)Cc3ccccc3)ccc2O[C@H]1CN(C)Cc1ccncc1,-5,-2,-6,.,.
C[C@@H]1CCCCO[C@H](CN(C)C(=O)Nc2ccc(C(F)(F)F)cc2)[C@H](C)CN([C@@H](C)CO)C(=O)c2cc(NS(=O)(=O)c3cccs3)ccc2O1,37*,-6,4,.,.
Cc1cccc(C(=O)c2ccccc2C(=O)O)c1O,.,.,.,1,6
COc1ccc(C(CNC(=O)CCNC(=O)c2ccc(Br)cc2)N2CCOCC2)cc1 (stereo not given),39*,4,-3,-1,0
C[C@@H]1CN([C@@H](C)CO)C(=O)Cc2cc(NC(=O)NC3CCCCC3)ccc2O[C@H]1CN(C)CC1CC1,41*,9,-4,.,.
O=C(O)c1cccc(NC(=O)c2cn(-c3ccccc3)nc2-c2ccncc2)c1,2,3,-3,0,-3
COCCNC(=S)NCc1ccc2[nH]c3c(c2c1)CCCC3,33*,0,-1,-3,-4
CC=Cc1ccc2n(c1=O)C[C@H]1[C@H](CO)[C@@H](C(=O)NCc3ccccc3F)N(S(C)(=O)=O)[C@@H]21 (mixture of isomers),4,0,-8,.,.
C[C@H](NC(=O)c1[nH]cnc1C(=O)Nc1ccccc1)C(=O)OC(C)(C)C,-9,11,.,-6,-4
C[C@H]1CN([C@@H](C)CO)S(=O)(=O)c2ccc(C#CC3CCCC3)cc2O[C@@H]1CN(C)Cc1cccnc1,-8,1,17*,.,.
C/C=C/c1ccc([C@H]2[C@H](CO)N(C(=O)CC)[C@H]2CN(C)S(C)(=O)=O)cc1,15,.,.,.,.
COc1cc2c(cc1OC)C(C)N(C(=O)Cn1ncc3c1-c1cc(C)ccc1OC3)CC2 (stereo not given),70*,-6,.,.,19

# Source: PubChem
